ALDH1A1 inh – blocks purified human ALDH1A1 activity. P00352. Purified ALDH1A1, NADH fluorescence, propionaldehyde substrate. Potency, µM (series often up to 75.3 µM), usual class: inhibitors. actives 7.3% (n = 220,000); active means well fitted inhibition curve with a large enough effect, not every such curve was filed as active; inconclusive means small, poorly fitted or top-dose-only effect, or another doubt; inactive means no such curve, though single readings can be large or run the other way
Target sequence (P00352 whole entry, looked up): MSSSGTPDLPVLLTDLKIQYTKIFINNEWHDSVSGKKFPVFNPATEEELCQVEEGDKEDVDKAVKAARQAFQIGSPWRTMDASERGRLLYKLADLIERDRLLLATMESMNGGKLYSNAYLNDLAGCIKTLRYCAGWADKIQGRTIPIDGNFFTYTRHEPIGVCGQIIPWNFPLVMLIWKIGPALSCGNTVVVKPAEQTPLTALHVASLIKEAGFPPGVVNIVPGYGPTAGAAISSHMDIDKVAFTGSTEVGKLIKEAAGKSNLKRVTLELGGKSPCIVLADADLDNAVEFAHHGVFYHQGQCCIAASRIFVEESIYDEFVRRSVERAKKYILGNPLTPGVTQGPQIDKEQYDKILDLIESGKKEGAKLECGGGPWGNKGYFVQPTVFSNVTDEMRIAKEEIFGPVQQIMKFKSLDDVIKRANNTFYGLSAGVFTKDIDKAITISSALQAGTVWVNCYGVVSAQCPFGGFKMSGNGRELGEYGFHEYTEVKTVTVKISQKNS
Luc counter – blocks Kinase-Glo luciferase, a counter-screen artifact; Potency, µM (highest dose often 38.3 µM), hits mostly inhibitors; actives 0.28% (n = 200,000); Kinase-Glo luciferase, ATP luminescence, 8 min; further: nearly all actives have a fitted effect of over 60% in size
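Inhibition of Kinase-Glo luciferase light generation was assessed at 10 uM ATP in pH 7.2 imidazole buffer, with luminescence measured after eight minutes at ambient temperature.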
HPGD block – HPGD (human) dehydrogenase inhibition; purified HPGD, NADH fluorescence kinetic, PGE2 substrate; AID 894; actives 4.3% (n = 150,000); Potency, µM, usual class: inhibitors; P15428; active means well fitted inhibition curve with a large enough effect, not every such curve was filed as active; inconclusive means small, poorly fitted or top-dose-only effect, or another doubt; inactive means no such curve, though single readings can be large or run the other way
Target sequence (P15428 whole entry, looked up): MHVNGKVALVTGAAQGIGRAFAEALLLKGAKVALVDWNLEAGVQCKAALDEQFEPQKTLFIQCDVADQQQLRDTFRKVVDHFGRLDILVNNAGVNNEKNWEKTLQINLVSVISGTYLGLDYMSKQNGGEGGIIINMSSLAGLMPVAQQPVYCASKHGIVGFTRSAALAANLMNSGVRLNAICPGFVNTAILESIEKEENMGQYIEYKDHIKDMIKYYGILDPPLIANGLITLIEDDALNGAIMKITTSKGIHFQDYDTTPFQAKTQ
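20 nM HPGD preincubated 15 min at room temperature with compound in 50 mM Tris-HCl pH 8, 0.01% Tween 20. Started with 1 mM NAD+ and 30 uM prostaglandin E2; NADH fluorescence (360/450 nm) read 5 times over 30-s intervals, last minus first.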
Lamin A splicing – modulators of lamin A splicing; HeLa LMNA splicing GFP/RFP minigene ratio, 48 h; Potency, µM (titrated, usually from 46.1 µM), actives largely listed as inhibitors; actives 0.01% (n = 200,000); AID 1487; active means well fitted inhibition curve with a large enough effect in the signal ratio, with a control signal flat, not every such curve was filed as active; inconclusive means small, poorly fitted or top-dose-only effect, or effect the other way, or a change in a side signal; the % refers to the signal ratio
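Read-out is the ratio of GFP to DsRed2 object intensity, acquired by 488 nm laser-scanning cytometry on HeLa lamin A-EGFP minigene reporter cells. Compound incubation 48 hrs at 37 °C in Opti-MEM with 2% FBS; DMSO 0.5% final.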
IMPase Li inh – IMPase inhibition in cells with lithium potentiation. CHO-M1 cells, IP1 TR-FRET (IP-One), carbachol + lithium. Potency, µM (doses to about 59.4 µM), most hits filed as inhibitors. actives 0.35% (n = 210,000). AID 1457;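 further: IP1 builds up when IMPase is blocked and the TR-FRET signal falls; nearly all actives have a fitted effect of over 50% in size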
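Lithium-sensitised IP1 accumulation assay; M1-expressing CHO cells treated 30 min at 37C with compound. Competitive antibody detection by time-resolved FRET followed a 10 min room-temperature lysis step.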
Large screens that a line does not name were inactive; ! = not confirmed by another sample. Hits are enriched below; roughly 9% of the tested compounds scored in any of these assays. Unless noted, the call rests on the fitted dose curve; in most records, active means well fitted curve in the direction sought with a large enough effect; inconclusive means small, poorly fitted or top-dose-only effect, or another doubt; inactive means no such curve, though single readings can be large; an effect the other way counts as inactive or inconclusive.

CC1(C)CC(=O)c2cc3c(N)c(C(=O)NCc4ccccc4)sc3nc2C1	ALDH1A1 inh inconclusive
COc1ccc(C(=O)NCc2nnc(SCC(=O)N3CCCc4ccccc43)o2)cc1OC	ALDH1A1 inh inconclusive (no result: HPGD block, Lamin A splicing)
CCCCCCCCCCCCCCC[C@@H](O)[C@H](CO)NC(=O)CCCCCCC	none (no result: Lamin A splicing)
O=C1CCc2cc(OCCCCc3nnnn3C3CCCCC3)ccc2N1	ALDH1A1 inh 25.1µM!, Lamin A splicing inconclusive
O=C(COc1ccc(Cl)cc1Cl)NC(=S)Nc1ccccc1C(=O)O	ALDH1A1 inh inconclusive (no result: HPGD block, Lamin A splicing)
CN1C(=O)OC2(C)CCc3ccccc3C12C (stereo not drawn)	ALDH1A1 inh 31.6µM (no result: Luc counter, HPGD block, IMPase Li inh)
Cc1ccc(-n2cc(CNCCN3CCOC3=O)c(-c3cccc(C)c3)n2)cc1	ALDH1A1 inh 7.1µM (no result: HPGD block, Lamin A splicing)
Cc1ccc(S(=O)(=O)Cc2ccc(C(=O)O)o2)cc1	ALDH1A1 inh 8.9µM
O=C(Nc1ccc(-n2cnnn2)cc1)C1CCC1	none
O=C(NC(=S)Nc1cccc2cnccc12)c1ccccc1	none (no result: HPGD block, Lamin A splicing)
COc1ccc(Cl)cc1NC(=O)C(OC)c1ccccc1 (stereo not drawn)	ALDH1A1 inh 1.6µM (no result: HPGD block, Lamin A splicing)
CN(C)S(=O)(=O)c1ccc(C(=O)NCc2ccco2)cc1	ALDH1A1 inh inconclusive (no result: HPGD block, Lamin A splicing)
CCOC(=O)c1ccc(N2N=C(C)/C(=C/C=C/c3ccco3)C2=O)cc1	ALDH1A1 inh 0.22µM
O=C(NCc1ccccc1)NC(O)C(Cl)(Cl)Cl (stereo not drawn)	none (no result: HPGD block)
CCc1ccc(C(C)NC(=O)Cn2cnc3c(=O)n(C)c(=O)n(C)c32)cc1 (stereo not drawn)	ALDH1A1 inh 28µM
CC1=C(C(=O)Nc2cc(Cl)ccc2C)C(c2cccs2)n2ncnc2N1 (stereo not drawn)	none (no result: ALDH1A1 inh, Luc counter, HPGD block, IMPase Li inh)
COc1ccccc1CNC(=O)COCc1cc(-c2cccs2)on1	none (no result: ALDH1A1 inh, Luc counter, HPGD block, IMPase Li inh)
Cc1cc(C)nc(SCc2ccc(C(=O)N/N=C3\CC(C)CC(C)(C)C3)cc2)n1 (stereo not drawn)	ALDH1A1 inh 7.9µM (no result: Luc counter, HPGD block, IMPase Li inh)
Cc1c(N=NC2=C(O)CCCC2=O)c(=O)n(-c2ccccc2)n1C	ALDH1A1 inh 12.6µM (no result: HPGD block, Lamin A splicing)
COc1ccc(-c2cnnc(CCCn3ccnc3-c3ccccc3)n2)cc1	none (no result: Luc counter, HPGD block, Lamin A splicing, IMPase Li inh)
Cc1ccccc1-c1ccc2ncnc(N3CCN(C)CC3)c2c1	ALDH1A1 inh inconclusive, Lamin A splicing inconclusive (no result: Luc counter, HPGD block)
CCN1C(=O)/C(=C\C=C2/C=CC=CN2CC)SC1=S	ALDH1A1 inh 25µM, Luc counter inconclusive
COc1cccc(NC(C)C(=O)Nc2cc([N+](=O)[O-])ccc2Cl)c1 (stereo not drawn)	none (no result: HPGD block, Lamin A splicing)
O=C1C(=O)N(CC2CCCO2)C(c2ccco2)/C1=C(/O)c1ccc(F)cc1 (stereo not drawn)	ALDH1A1 inh inconclusive (no result: HPGD block)
CCCc1cc(O)c2c(C)cc(=O)oc2c1	ALDH1A1 inh 16µM
O=C(c1ccco1)N1CCN(c2ncccn2)CC1	ALDH1A1 inh inconclusive
COC(=O)N[C@@H](CCc1ccccc1)/C(C(=O)OC)=C(\C)NCc1ccccc1	none (no result: Lamin A splicing)
O=C(NCc1ccco1)C1CCC(CNS(=O)(=O)c2cccc3cccnc23)CC1 (stereo not drawn)	ALDH1A1 inh 13µM, HPGD block 20µM
C/C(=N\NC(=O)c1ccc(CN2CCOCC2)cc1)c1ccc([N+](=O)[O-])cc1	ALDH1A1 inh inconclusive, Lamin A splicing inconclusive
c1ccc(-c2nnc(OCC3CCCO3)c3ccccc23)cc1 (stereo not drawn)	none (no result: HPGD block)
Cc1ccc(O)c(C(=O)c2cnc3c(c2)CN(C)C(=O)N3)c1	ALDH1A1 inh 25µM, HPGD block 28µM
Cc1ccc(-n2[nH]c(=O)c3cccnc32)cc1	HPGD block 16µM
COc1ccc(NC(=O)C/C(C)=N/NC(=O)c2ccncc2)c([N+](=O)[O-])c1	ALDH1A1 inh 3.5µM (no result: HPGD block, Lamin A splicing)
O=C(c1ccco1)N1CCN(c2ncnc3c2nnn3Cc2ccccc2Cl)CC1	ALDH1A1 inh inconclusive, HPGD block 35µM, Lamin A splicing inconclusive
COc1cc2c(cc1OC)C(c1ccc(N)cc1)=NNC(=O)C2	none (no result: Lamin A splicing)
O=C(CCCOc1ccc(Cl)cc1)N1CCCCC1	HPGD block 1.6µM
COCCNC(=O)c1nn2cccnc2c1Cl	HPGD block inconclusive
Nc1nc(-c2cc(Cl)cc(Cl)c2OC(F)F)cs1	none (no result: HPGD block, Lamin A splicing)
O=C(CC1CCCC1)Nc1ccc2c(c1)CCC2	HPGD block 14.1µM
FC(F)(F)c1ccccc1NC1=NCCC1	none (no result: HPGD block)
CC(=O)c1ccc(-n2c(-c3cc(-c4ccco4)[nH]n3)n[nH]c2=S)cc1	HPGD block 5.6µM
CCCN1C(=O)/C(=C\c2ccncc2)SC1=Nc1ccccc1	HPGD block 32µM, Lamin A splicing inconclusive
CNC[C@@H](SC)c1ccc(O)c(O)c1	none (no result: Lamin A splicing)
Cc1ccc(S(=O)(=O)/N=S(\C)CC2CC2(Cl)Cl)cc1 (stereo not drawn)	ALDH1A1 inh 10µM
COC(=O)c1c(C)[nH]c(O)c1C=Nc1ccc(Oc2ccccc2)cc1	Lamin A splicing inconclusive (no result: HPGD block)
CC(=O)c1cccc(NC=C2C(=O)OC3(CCCCC3)OC2=O)c1	ALDH1A1 inh 2.2µM
COc1ccc(C(=O)N/N=c2\oc3ccccc3cc2C(=O)NCc2ccccc2)cc1	ALDH1A1 inh 11µM
COC(=O)C(C)N1C(=O)S/C(=C/c2cc(C)n(-c3ccccn3)c2C)C1=O (stereo not drawn)	ALDH1A1 inh inconclusive
CCOC(=O)C1CCCN(C(=O)c2ccco2)C1 (stereo not drawn)	ALDH1A1 inh 8.91µM
COc1ccc(CCNC(=O)CC2SC(=NCc3ccccc3)NC2=O)cc1 (stereo not drawn)	ALDH1A1 inh 32µM (no result: HPGD block, Lamin A splicing)
COC(=O)C1=C(C(=O)OC)[C@@H]2N(C)c3ccccc3[C@@]23C[C@@H](C(=O)OC)N(S(=O)(=O)c2ccc([N+](=O)[O-])cc2)C3=N1	none
CN(C)CCNC(=O)/C=C/c1cn(-c2ccccc2)nc1-c1cc2ccccc2oc1=O	ALDH1A1 inh inconclusive, Lamin A splicing inconclusive (no result: HPGD block)
CN1/C(=C\C(=S)NC(=O)c2ccc([N+](=O)[O-])cc2)C(C)(C)c2ccccc21	ALDH1A1 inh 35.5µM
CN(C)S(=O)(=O)c1cccc(C(=O)OCC(=O)c2ccc3c(c2)NC(=O)CO3)c1	ALDH1A1 inh 22.4µM
Clc1cc(Cl)c2nc(N3CCCCC3)sc2c1	ALDH1A1 inh 22µM, HPGD block 22µM
Cn1c(-c2ccc(C=O)s2)nc2c3ccccc3c3ccccc3c21	HPGD block inconclusive, IMPase Li inh 13µM
Cc1cccc(N2CCN(C(=O)c3cc(S(=O)(=O)N(C)C)ccc3N3CCCC3)CC2)c1C	ALDH1A1 inh inconclusive, Lamin A splicing inconclusive (no result: HPGD block)
Cc1nn(-c2ccccc2)c2c1C(c1c(C)[nH]c(C#N)c1C)C(C#N)=C(N)O2 (stereo not drawn)	none
Cc1ccc(S(=O)(=O)N/N=c2\oc3ccccc3cc2C(=O)Nc2cccc(C)c2)cc1	ALDH1A1 inh 0.16µM
